Measurements taken from PubChem BioAssay.
Results filed as inconclusive are left out. The source made the active and inactive calls.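 The calls were made as follows, unless noted: active = RAM network inhibition above 8.4% in each of two replicates, 3 SD over the compound average; inconclusive = above 8.4% inhibition in only one replicate; inactive = 8.4% inhibition or less in each replicate.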

Legend:
[1] = reducers of endogenous Her2 protein level, primary screen, SKBR3 breast tumor cells, AlphaScreen, ATP viability (AID 461;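 active = Her2 level under about 52% in both replicate screens, with viability over 70% of control, limit read from the data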;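 as to Her2 level: lower value means less Her2 protein in the cells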;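 as to viability: percent of carrier control wells set as 100% viability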); settings: 18-24 h, measured here: SKBR3 viability, ATP luminescence, at 10 µM
[2] = target: Receptor tyrosine-protein kinase erbB-2 (Homo sapiens) (UniProt P04626); assay: as above; settings: 18-24 h, at 10 µM, stronger effect = lower value
[3] = SK-BR-3 cell growth inhibitors, pilot screen, 24 h, human (AID 572;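 active = viability at or below 10% of carrier control in both of two separate runs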;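 also: compound exposure lasted between 18 and 24 h rather than exactly 24 h; 100% = carrier-treated control wells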); settings: SK-BR-3 viability, CellTiter-Glo luminescence, at 10 µM, stronger effect = lower value
[4] = HUVEC growth inhibition – cell-based, human, primary screen (AID 575;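 active = viability at or below 30% in both replicate assays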;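 also: 100% = median of untreated cell wells with 0.1% DMSO on each plate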); settings: HUVEC proliferation, CellTiter-Glo luminescence, 72 h; at 10 µM; stronger effect = lower value
[5] = growth inhibitors of H69AR lung tumor, primary screen, human, duplicate replicates (AID 580;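 active = viability at or under a set limit in both replicates, limit being median viability minus 3 SD, cut at about 48% in these data, passing the limit was not always enough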;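 also: 100% = mean luminescence of untreated wells and 0% = no signal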); settings: H69AR lung tumor cells viability, ATP luminescence, 72 h; at 10 µM; stronger effect = lower value
[6] = reversal of MRP1-mediated doxorubicin resistance, pilot screen, H69AR cells, doxorubicin co-treatment (AID 601;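 active = viability loss from added drug above about 55%, and viability with drug at most 40%, in both replicates, limit read from the data, passing the limit was not always enough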); settings: CellTiter-Glo, 72 h, at 10 µM; for differential viability (reversal): stronger effect = higher value
[7] = 384-well plate pilot, post-Golgi transport modulator project, inhibition of yeast transport mutant growth (AID 636; in the data active = inhibition above about 31%); settings: absorbance 615 nm, about 18 h, stronger effect = higher value
[8] = growth suppression of yeast trafficking mutant, preliminary HTS, modulators of trafficking downstream of Golgi apparatus project, 1536-format plate, OD 615 nm (AID 637; in the data active = inhibition above about 30%); settings: yeast transport mutant growth, absorbance 615 nm, 18 h; stronger effect = higher value
[9] = OD615 S. cerevisiae growth inhibition, permissive medium, pilot counter-assay, permissive growth control for S. cerevisiae lifespan shortening project (AID 705;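 active = growth inhibition above 25% in both replicates, a cutoff set 3 SD above the mean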); settings: OD615, 24 h, at 10 µM, stronger effect = higher value
[10] = Restrictive medium S. cerevisiae growth inhibition, OD615, pilot screen of yeast lifespan reduction project, restrictive growth control (AID 706;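 active = growth inhibition above a set limit, 3 SD over mean compound inhibition, in both replicates, cut at about 43% in these data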;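 also: modified DeaD lifespan yeast strain shifted to restrictive glucose medium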); settings: OD615, 48 h, at 10 µM, stronger effect = higher value
[11] = viability gain of MRP-1-high H69AR cells under doxorubicin, pilot screen, MRP-1 activator project, CellTiter-Glo, duplicate (AID 807;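 active = viability increase at or above a cutoff of the median across tested compounds plus 3 SD, cut at about 8.5% in these data, passing the limit was not always enough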;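 also: compound pretreatment 18-22 h then 72 h combined with doxorubicin; 0% = doxorubicin alone and 100% = vehicle without doxorubicin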); settings: H69AR viability with doxorubicin, CellTiter-Glo luminescence; at 10 µM; stronger effect = higher value
[12] = growth suppression of beta-catenin knockout HCT116, pilot screen, human colon tumor cells (AID 823;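 active = cell viability at or below a set limit in both duplicate runs, the limit being the all-compound median minus 4 SD, cut at about 23% in these data, passing the limit was not always enough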;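 also: 0% = wells killed by 20 µM Hyamine and 100% = untreated DMSO cell wells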); settings: CellTiter-Glo, 60 h, at 10 µM, stronger effect = lower value
[13] = growth suppression of PTEN-deleted HCT116, pilot screen, cell-based, HCT116 clonal line, CellTiter-Glo (AID 824;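 active = viability at or below 27.92% in each of two runs, the all-compound median minus 4 SD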;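 also: 0% = 20 µM Hyamine control and 100% = vehicle cell control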); settings: 60 h, at 10 µM, stronger effect = lower value
[14] = inhibitors of the yeast RAM network, pilot screen, dse1pr::URA3 reporter, 5-FOA selection (AID 869;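 active = inhibition over a set limit, the all-compound mean plus 3 SD, in both replicate runs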;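 also: 0% = DMSO wells with no growth and 100% = 10 µM 1-NA-PP1 with full growth; RAM network block rescues cells from 5-FOA so hits raise OD615 growth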); settings: S. cerevisiae dse1pr::URA3 5-FOA growth, OD615, 2 d; at 10 µM; stronger effect = higher value; strain carries analog-sensitive mutant Cbk1 kinase
[15] = RAM signaling pathway blockade in yeast – S. cerevisiae, Pdr1DBD-CYC8 efflux-inhibited sensitized strain, primary screen (AID 1298);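 also: 0% = DMSO untreated cells without growth and 100% = 10 µM 1-NA-PP1 full growth; higher means more yeast growth rescued from 5-FOA killing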; settings: S. cerevisiae cbk1-as DSE1-URA3 strain, 5-FOA growth OD615, 2 d; at 50 µM; stronger effect = higher value
[16] = H69AR cells + 2 uM doxorubicin, measured here: viability with 2 uM doxorubicin, stronger effect = lower value
[17] = H69AR cells, compound alone cytotoxicity

Receptor tyrosine-protein kinase erbB-2 (Homo sapiens), sequence (P04626 whole entry, looked up): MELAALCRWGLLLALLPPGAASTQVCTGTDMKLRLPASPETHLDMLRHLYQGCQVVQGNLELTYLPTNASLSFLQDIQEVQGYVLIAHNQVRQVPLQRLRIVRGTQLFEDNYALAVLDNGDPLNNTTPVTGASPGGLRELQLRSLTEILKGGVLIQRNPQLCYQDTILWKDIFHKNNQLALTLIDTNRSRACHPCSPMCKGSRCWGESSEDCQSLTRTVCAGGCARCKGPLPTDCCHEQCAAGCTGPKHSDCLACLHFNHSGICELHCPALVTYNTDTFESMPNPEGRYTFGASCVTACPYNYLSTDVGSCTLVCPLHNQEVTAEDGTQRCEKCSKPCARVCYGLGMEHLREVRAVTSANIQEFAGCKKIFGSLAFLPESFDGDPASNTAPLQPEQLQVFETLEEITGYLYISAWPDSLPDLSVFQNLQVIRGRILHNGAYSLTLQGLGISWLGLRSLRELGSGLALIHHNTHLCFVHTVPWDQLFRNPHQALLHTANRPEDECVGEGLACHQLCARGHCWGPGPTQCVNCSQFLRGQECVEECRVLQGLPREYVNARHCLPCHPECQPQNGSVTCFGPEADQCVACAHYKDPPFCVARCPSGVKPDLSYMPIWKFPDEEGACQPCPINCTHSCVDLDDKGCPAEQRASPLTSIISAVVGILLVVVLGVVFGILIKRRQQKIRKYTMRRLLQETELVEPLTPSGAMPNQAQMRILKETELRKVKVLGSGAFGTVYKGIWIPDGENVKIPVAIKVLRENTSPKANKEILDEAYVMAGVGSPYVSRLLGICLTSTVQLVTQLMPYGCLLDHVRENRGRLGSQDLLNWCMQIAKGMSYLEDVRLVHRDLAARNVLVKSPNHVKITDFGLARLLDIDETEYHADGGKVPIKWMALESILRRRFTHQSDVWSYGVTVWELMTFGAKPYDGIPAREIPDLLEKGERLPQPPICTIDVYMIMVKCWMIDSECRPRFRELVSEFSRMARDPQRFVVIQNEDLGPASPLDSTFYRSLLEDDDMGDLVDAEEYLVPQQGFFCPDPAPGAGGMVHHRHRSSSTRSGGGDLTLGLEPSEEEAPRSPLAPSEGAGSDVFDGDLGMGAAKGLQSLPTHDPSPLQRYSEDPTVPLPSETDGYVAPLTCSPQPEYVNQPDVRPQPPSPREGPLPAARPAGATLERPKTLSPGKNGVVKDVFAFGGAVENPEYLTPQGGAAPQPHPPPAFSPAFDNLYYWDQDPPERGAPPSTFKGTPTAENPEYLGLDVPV

CC1=C(C(N)=O)C(c2ccccn2)n2nc(-c3ccccc3Cl)nc2N1 (stereo not drawn)
98%: viability [1]
85.4%: viability [6, 16]
inactive: Her2 level [2] 114% | viability [3] 98% | viability [4] 103% | viability [5] 91.6% | differential viability (reversal) ([6]; H69AR cells + 2 uM doxorubicin) 6.15% | inhibition [7] -2% | inhibition [8] -4.17% | growth inhibition [9] -13.8% | growth inhibition [10] -3.02% | viability increase [11] -2.25% | viability [12] 101% | viability [13] 91.7% | inhibition [14] 1% | RAM network inhibition [15] 3.22%
91.6%: viability [6, 17]

CC(=O)Nc1cccc(NC(=O)c2ccco2)c1
inactive: Her2 level [2] 94% | viability [3] 94% | viability [4] 108% | viability [5] 91.5% | differential viability (reversal) ([6]; H69AR cells + 2 uM doxorubicin) -0.085% | inhibition [7] -2.21% | inhibition [8] -11.7% | growth inhibition [9] -5.76% | growth inhibition [10] -3.89% | viability increase [11] -4.18% | viability [12] 99.6% | viability [13] 98.1% | inhibition [14] 1.83% | RAM network inhibition [15] 0.76%
94%: viability [1]
91.6%: viability [6, 16]
91.5%: viability [6, 17]

CCCCc1nc2ccccc2n2cc3c(=O)n(C)c(=O)n(C)c3c12
84.8%: viability [6, 16]
89.6%: viability [6, 17]
86%: viability [1]
inactive: Her2 level [2] 86% | viability [3] 86% | viability [4] 106% | viability [5] 89.6% | differential viability (reversal) ([6]; H69AR cells + 2 uM doxorubicin) 4.81% | inhibition [7] 0% | inhibition [8] 2.17% | growth inhibition [9] -9.65% | growth inhibition [10] -16.2% | viability increase [11] -4.07% | viability [12] 95.8% | viability [13] 89.2% | inhibition [14] 1.36% | RAM network inhibition [15] 0.47%

CC1(C)Cc2ccccc2C(N)=C1C#N
93.7%: viability [6, 17]
83.8%: viability [6, 16]
inactive: Her2 level [2] 111% | viability [3] 93.5% | viability [4] 87.5% | viability [5] 93.7% | differential viability (reversal) ([6]; H69AR cells + 2 uM doxorubicin) 9.91% | inhibition [7] 4.81% | inhibition [8] -3.11% | growth inhibition [9] 4.29% | growth inhibition [10] -0.06% | viability increase [11] -0.77% | viability [12] 89.9% | viability [13] 91.8% | inhibition [14] 0.81% | RAM network inhibition [15] 0.69%
93.5%: viability [1]

COc1ccccc1NC1=C(C)C(=O)CC1
inactive: Her2 level [2] 72% | viability [3] 98% | viability [4] 90.4% | viability [5] 88.7% | differential viability (reversal) ([6]; H69AR cells + 2 uM doxorubicin) 14.5% | inhibition [7] -7.43% | inhibition [8] -0.67% | growth inhibition [9] -1.07% | growth inhibition [10] -11.9% | viability increase [11] -4.17% | viability [12] 75.4% | viability [13] 85.5% | inhibition [14] 1.62% | RAM network inhibition [15] -0.26%
98%: viability [1]
74.1%: viability [6, 16]
88.7%: viability [6, 17]

Cc1n[nH]c(C)c1N1C(=O)c2cccc3cc(Br)cc(c23)C1=O
82.4%: viability [6, 16]
inactive: Her2 level [2] 79% | viability [3] 74.5% | viability [4] 85.5% | viability [5] 81.1% | differential viability (reversal) ([6]; H69AR cells + 2 uM doxorubicin) -1.29% | inhibition [7] 0.26% | inhibition [8] -4% | growth inhibition [9] -11.5% | growth inhibition [10] -11.6% | viability increase [11] -2.41% | viability [12] 107% | viability [13] 101% | inhibition [14] 3.01% | RAM network inhibition [15] 4.68%
74.5%: viability [1]
81.1%: viability [6, 17]

Cc1ccc(S(=O)(=O)NCCOC(=O)Nc2sc(=S)n(C)c2C)cc1
inactive: Her2 level [2] 96.5% | viability [3] 75.5% | viability [4] 90% | viability [5] 101% | differential viability (reversal) ([6]; H69AR cells + 2 uM doxorubicin) 7.26% | inhibition [7] -2.84% | inhibition [8] 14.9% | growth inhibition [9] 6.39% | growth inhibition [10] 23.1% | viability increase [11] -3.78% | viability [12] 115% | viability [13] 88.2% | inhibition [14] 1.25% | RAM network inhibition [15] 1.73%
94.1%: viability [6, 16]
75.5%: viability [1]
101%: viability [6, 17]

O=C(NCc1ccccc1)C1CCN(S(=O)(=O)c2cccc3cccnc23)CC1
inactive: Her2 level [2] 104% | viability [3] 96.5% | viability [4] 99% | viability [5] 98.2% | differential viability (reversal) ([6]; H69AR cells + 2 uM doxorubicin) 2.76% | inhibition [7] 0.67% | inhibition [8] -2.79% | growth inhibition [9] 0.255% | growth inhibition [10] -4.87% | viability increase [11] -2.29% | viability [12] 99.2% | viability [13] 96.3% | inhibition [14] 1.52% | RAM network inhibition [15] -0.57%
98.2%: viability [6, 17]
96.5%: viability [1]
95.4%: viability [6, 16]

COc1ccccc1N1C(=O)CCC1(C#N)c1ccccc1 (stereo not drawn)
97%: viability [1]
96.9%: viability [6, 16]
inactive: Her2 level [2] 102% | viability [3] 97% | viability [4] 104% | viability [5] 117% | differential viability (reversal) ([6]; H69AR cells + 2 uM doxorubicin) 20.5% | inhibition [7] 0.68% | inhibition [8] -3.49% | growth inhibition [9] -7.28% | growth inhibition [10] 0.615% | viability increase [11] -1.56% | viability [12] 108% | viability [13] 99.7% | inhibition [14] 1.52% | RAM network inhibition [15] 2.81%
117%: viability [6, 17]
